# Reference: PubChem BioAssay AID2235 (The Scripps Research Institute Molecular Screening Center, 2010)
# The campaign covered roughly 320,000 compounds. About 2,800 (0.88%) were called active. The sample holds actives, similar compounds and a random draw of the others, so the mix is not that of the screen. Values without a mark were called inactive.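 How the source made its calls: active means inhibition above the mean inhibition of all tested compounds plus 3 SD, computed separately for each screening campaign (cut at about 15% in these data); inactive means the rest.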
# Molecular target: Serine/threonine-protein phosphatase PP1-alpha catalytic subunit (Homo sapiens) (UniProt P62136)
# Experiment: inhibition of human PP1 catalytic subunit – biochemical, fluorescence, OMFP substrate, single point, counter-screen for PP5 inhibitor project, primary screen (AID 2235)
# Conditions: purified PP1alpha, at 6.7 µM, stronger effect = higher value
# Chain of Serine/threonine-protein phosphatase PP1-alpha catalytic subunit (Homo sapiens) (P62136 whole entry, looked up): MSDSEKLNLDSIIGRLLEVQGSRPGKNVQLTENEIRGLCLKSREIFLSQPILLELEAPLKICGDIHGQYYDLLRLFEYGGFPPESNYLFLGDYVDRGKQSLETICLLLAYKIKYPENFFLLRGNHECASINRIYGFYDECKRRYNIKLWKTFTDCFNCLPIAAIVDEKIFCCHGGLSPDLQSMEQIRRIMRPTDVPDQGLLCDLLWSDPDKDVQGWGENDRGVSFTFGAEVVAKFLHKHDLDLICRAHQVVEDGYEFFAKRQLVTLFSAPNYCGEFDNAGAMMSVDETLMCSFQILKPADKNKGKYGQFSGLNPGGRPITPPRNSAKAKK
row,SMILES,inhibition
1,CCOP(=O)(OCC)C(NC(=O)c1ccc(OC)cc1)C(Cl)(Cl)Cl (stereo not given),0.9%
2,CNC(=O)Nc1ccc(C(O)(C(=O)OC)C(F)(F)F)cc1 (stereo not given),1.95%
3,COC(=O)C1=C(c2cccc(OCc3ccccc3)c2)C[C@@H]2CC[C@H]1N2C(=O)NNCc1ccccc1,7.24%
4,Cc1ccc(Cn2c(C)c3cnn(CC(=O)N4CCC5(CC4)OCCO5)c(=O)c3c2C)cc1,10.3%
5,Cc1ccc(C2CN(C)CC2C(=O)c2ccc(F)cc2)cc1 (stereo not given),-2.93%
6,Cc1ccc(-c2nn(CCC#N)cc2C(=O)O)cc1C,0.33%
7,COC(=O)C1=C(c2cc3ccccc3o2)C[C@@H]2CC[C@H]1N2C(=O)NC1CCCCC1,-1%
8,CC(=O)Nc1ccc(C(=O)C(Cc2ccccc2)N(C)C)cc1 (stereo not given),-0.99%
9,Cc1ccc(P(=S)(c2ccc(C)o2)N2CCOCC2)o1,3.58%
10,O=C(O)c1ccccc1NC(=O)C1C2CCC(O2)C1C(=O)O (stereo not given),33.1% (active)
11,COCc1cc(OC(=O)N(C)C)nc(-c2ccc(C)c(Cl)c2)n1,-1.37%
12,O=c1[nH]c(CN2CC=C(c3ccccc3)CC2)nc2scc(-c3cccs3)c12,18.9% (active)
13,CCOP(=O)(OCC)C(O)c1ccc(OC)cc1OC (stereo not given),47.2% (active)
14,CC(C)Nc1nc(Cl)nc(NC(C)C)n1,-5.49%
15,CCOP(=O)(OCC)C(NC(=O)c1ccc(C)cc1)C(Cl)(Cl)Cl (stereo not given),-1.96%
